# In PubChem BioAssay (NCATS):
# Records with an inconclusive call do not appear. Values without a mark were called inactive. The source made the active and inactive calls. The call rests on the fitted dose curve; in most records, active means well fitted curve in the direction sought with a large enough effect; inconclusive means small, poorly fitted or top-dose-only effect, or another doubt; inactive means no such curve, though single readings can be large; an effect the other way counts as inactive or inconclusive.
# Assays:
# [1] = Drug repurposing screens with cells derived from glioblastoma tumor samples (AID 1345199); settings: GBM patient neurospheres viability, ATP luminescence, 48 h; further: nearly all actives have a fitted effect of over 40% in size
# How it was run: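 Four patient lines of CD133+ GBM neurospheres were screened at several concentrations; hits were retested in those lines plus three slower-growing GBM lines, using 48-hour treatment and ATP-based viability.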
# [2] = qHTS assay to identify inhibitors of the type 1 interferon - major histocompatibility complex class I in skeletal muscle: Counter screen cell viability and HiBit confirmation (AID 1347412); settings: iHSKM muscle cells + IFN-b, HiBiT or CellTiter-Glo, 24 h; for Potency: HiBiT; on all read-outs here: nearly all actives have a fitted effect of over 60% in size
# How it was run: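 Human myoblast knock-in line, 4.0 ng/ml IFN-beta stimulation, 24 h compound treatment. Endpoints: HiBiT lytic luminescence (HLA-B level) and CellTiter Glo (ATP). Dosing 12 concentrations, 3-fold steps, 46 uM highest final.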
# [3] = at 46.1 µM (top of the series), tumour line C
# On the % scale 0 is the no-effect control and ±100 the full control effect; potency means the concentration at half of the fitted maximal effect.
compound,measurement,setting,value
O=C(O)c1nc(=O)[nH]c(=O)[nH]1,"activity, negative = cell killing","[1]; at 45.9 µM (top of the series), tumour line B",0.794%
same,"activity, negative = cell killing","[1]; at 45.9 µM (top of the series), tumour line D",6.49%
same,"activity, negative = cell killing","[1]; at 46 µM (top of the series), tumour line A",-9.41%
same,"activity, negative = cell killing",[1]; [3],-6.32%
O=C(Nc1cccc(Cl)c1)Nc1ncc(CCNc2ncnc3ccsc23)s1,"activity change, negative = inhibition","[2]; Viability, at 45.9 µM (top of the series)",8.48%
Fc1ccc(C(c2ccc(F)cc2)N2CCN(CC=Cc3ccccc3)CC2)cc1,"activity, negative = cell killing",[1]; [3],-6.32%
same,Potency,[1]; tumour line A,2.82 µM (active)
same,Potency,[1]; tumour line D,11.2 µM (active)
COc1c(C)cnc(Cn2cnc3c(Cl)nc(N)nc32)c1C,Potency,[2],0.222 µM (active)
Cc1cccc(Nc2nc(N[C@@H]3CCCC[C@H]3N)ncc2C(N)=O)c1,Potency,[2],15.7 µM (active)
